Drawing on PubChem BioAssay (EPA / NIEHS), this text covers outcome and AC50 for 15 molecules.

Molecules are shown by their SMILES. Where “and” joins values, the source holds several entries; their conditions need not be identical. Equal entries are not always repeated. Inconclusive results are not listed. Calls of active or inactive are those of the source. Rule for the calls, unless noted: active = hit-call score of the fitted dose curve at least 0.9, where 1 is the maximum; inactive = score below 0.9.

Experiment [1] in a line: CCTE_Harrill_HTTr_Apoptosis_MCF7: CCTE's 6-hour Apoptosis Assessment for the High-Throughput Transcriptomics (HTTr) Platform, in MCF-7 cells cultured in DMEM + 10% fetal bovine serum, Harrill Lab (AID 2284011). An outline of the steps:
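High-content imaging of CellEvent Caspase 3/7 Green signal follows a six-hour exposure, with eight concentrations per chemical. MCF-7 cells grown in DMEM plus 10% fetal bovine serum; activity fitted in both directions against DMSO.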

The nature of experiment [2]: CCTE_Harrill_HTTr_CellCount_MCF7: CCTE's Cell Proliferation Assessment for the High-Throughput Transcriptomics (HTTr) Platform, Harrill Lab (AID 2284012; active = hit-call score of the fitted dose curve at least 0.9, where 1 is the maximum;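 note: cells exposed to compound for six hours; intended direction is loss of nuclei count meaning fewer cells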). Summed up: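 Cell count served as viability reporter: loss of Hoechst-stained nuclei, counted by high content imaging, marks decreased growth or survival. Exposure was 6 h in MCF-7 cells across eight concentrations, with DMSO as baseline.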

Experiment [3] is described as follows: CCTE_Shafer_MEA_acute_burst_number: CCTE's Neural Acute Assay for Single-Electrode Bursts, Shafer Lab (AID 2284013). Summed up: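 Burst totals were derived with adaptive spike detection (8x rms threshold) on filtered signals from rat cortical cultures; change relative to pre-treatment baseline after 40-min compound exposure (0.03-40 uM) was fitted in the negative direction against DMSO.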

Experiment [4] is described as follows: CCTE_Shafer_MEA_acute_per_burst_spike_number_mean: CCTE's Neural Acute Assay for Average Number of Spikes Per Burst, Shafer Lab (AID 2284015).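 Note: hits are decreases in mean spikes per burst versus baseline.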 An outline of the steps:
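Percent change in mean spikes per single-electrode burst is compared between a 40 min baseline and a 40 min recording with compound (0.03-40 uM). Cultures were rat cortical neurons on MEA plates at DIV 13 or 15, recorded at 37 C, with DMSO as the negative control.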

The nature of experiment [5]: CCTE_Shafer_MEA_acute_burst_percentage_mean: CCTE's Neural Acute Assay for Percentage of Spikes in a Burst, Shafer Lab (AID 2284017).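 For AC50: curve fitted for loss of signal so potency reflects decreased burst percentage.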 An outline of the steps:
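Well-level mean burst percentage from a 40-min recording after compound (0.03-40 uM) expressed as percent change from a 40-min baseline at 37C. Cultures: primary rat cortical neurons on MEA, dosed on DIV 13 or 15; fitted downward relative to DMSO.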

The nature of experiment [6]: CCTE_Shafer_MEA_acute_burst_percentage_std: CCTE's Neural Acute Assay for Standard Deviation of Burst Percentage, Shafer Lab (AID 2284018).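 Note: fitted in the negative direction so actives lower burst percentage SD.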 Summed up:
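Primary rat cortical neurons on 16-electrode MEA wells were recorded 40 min at baseline (DIV 13 or 15), then 40 min after compound (0.03-40 uM), at 37 C. Well value is SD across electrodes of spikes-in-bursts/total spikes; endpoint is percent change, DMSO-referenced.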

Experiment [7] in a line: CCTE_Shafer_MEA_acute_per_network_burst_spike_number_mean: CCTE's Neural Acute Assay for Average Number of Spikes in a Network Burst, Shafer Lab (AID 2284019).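 For AC50: curve fitted for loss of signal so actives reduce spikes per network burst.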 Summed up:
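Acute exposure of rat primary cortical networks (DIV 13/15) on MEAs; adaptive spike detection at 8x rms noise, 37 C. Percent change in spikes per network burst after 40 min with compound (0.03-40 uM), negative direction vs DMSO.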

A short description of experiment [8]: CCTE_Shafer_MEA_acute_per_network_burst_spike_number_std: CCTE's Neural Acute Assay for Standard Deviation of Number of Spikes in a Network Burst, Shafer Lab (AID 2284020).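 Note: fitted for decrease in spike-number SD versus DMSO so actives lower it.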 An outline of the steps:
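Acute MEA exposure, rat cortical neurons, 0.03-40 uM. Per-well % change versus own baseline; DMSO as negative control.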

A short description of experiment [9]: CCTE_Shafer_MEA_acute_per_network_burst_electrodes_number_mean: CCTE's Neural Acute Assay for Mean Number of Electrodes in a Network Burst, Shafer Lab (AID 2284021).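 Note: curves fitted for decreases only so hits reduce electrodes per burst.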 An outline of the steps:
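Percent change from baseline was computed as mean electrode count per network burst, comparing 40 min recordings before and during compound (0.03-40 uM) exposure. Cultures were rat cortical neurons at DIV 13 or 15, recorded on MEAs at 37 C with an adaptive 8x rms threshold.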

Experiment [10] can be described thus: CCTE_Shafer_MEA_acute_network_burst_percentage: CCTE's Neural Acute Assay for Percentage of Network Bursts, Shafer Lab (AID 2284022).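 Note: curves fitted for loss so actives lower network burst percentage.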 Summed up:
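Network burst percentage (spikes in network bursts divided by total spikes) recorded at 37 C over 40 min baseline and 40 min after compound, 0.03-40 uM, in rat cortical cultures at DIV 13 or 15. Analysed as percent change from baseline versus DMSO.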

For experiment [11], the target named is Estrogen receptor (Homo sapiens) (UniProt P03372). Nature of the experiment: CCTE_Deisenroth_AIME_96WELL_LUC_Active: CCTE's 96-well Estrogen Receptor Transactivation Assay with AIME metabolic competence (ERTA luciferase; metabolism positive), Deisenroth Lab (AID 2284023; active = hit-call score of the fitted dose curve at least 0.9, where 1 is the maximum). An outline of the steps:
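Metabolism-positive mode: induced rat hepatic S9 in alginate microspheres conditions test solutions (0.002 - 200 uM, 10 points) for 2 hours. VM7Luc4E2 ER luciferase reporter cells then exposed 24 h; positive-direction fit against 17beta-estradiol, n=4 typical.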

Experiment [12] in a line: CCTE_Shafer_MEA_acute_cross_correlation_area: CCTE's Neural Acute Assay for Area of Cross Correlation, Shafer Lab (AID 2284024).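 Note: rat primary cortical neuron networks on 48-well MEA at DIV 13 or 15 with 40 min exposure; area under pooled inter-electrode spike cross-correlation near zero lag as percent change from own baseline; curves fitted for loss of cross-correlation area so actives lower synchrony.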 An outline of the steps: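 Percent change in well-wide cross-correlation area (window around zero lag) between 40 min baseline and 40 min post-compound recordings, 37 C; rat cortical cultures on MEA at DIV 13 or 15, dosed 0.03-40 uM, wells needing >/= 10 active electrodes.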

Experiment [13] addresses Estrogen receptor (Homo sapiens) (UniProt P03372). Nature of the experiment: CCTE_Deisenroth_AIME_96WELL_LUC_Inactive: CCTE's 96-well Estrogen Receptor Transactivation Assay without AIME metabolic competence (ERTA luciferase; metabolism negative), Deisenroth Lab (AID 2284025; active = hit-call score of the fitted dose curve at least 0.9, where 1 is the maximum). An outline of the steps: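 Metabolism-negative arm: chemicals (0.002–200 uM, 10 points) incubated 2 h with alginate-water microspheres, then medium moved onto VM7Luc4E2 cells for 24 h luciferase read-out. Positive direction vs 17beta-estradiol; n≥4 experiments.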

Experiment [14] in a line: CCTE_Shafer_MEA_acute_cross_correlation_HWHM: CCTE's Neural Acute Assay for Cross Correlation at Half Width at Half Maximum, Shafer Lab (AID 2284026).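 For outcome: spontaneous network firing of rat primary cortical neurons on multiwell microelectrode arrays.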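 Note: percent change per well from pre-dose baseline in spike cross-correlogram half width; hits are a decrease in cross-correlogram half width relative to DMSO.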 Summed up:
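Per-well percent change in cross-correlogram half width at half maximum, derived from 40-min recordings before and after compound (0.03-40 uM) at 37 C. Cultures were rat cortical neurons, DIV 13 or 15, with adaptive spike detection at 8x rms.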

Experiment [15] is described as follows: CCTE_Shafer_MEA_acute_synchrony_index: CCTE's Neural Acute Assay for Synchrony, Shafer Lab (AID 2284027).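 Note: network synchrony index of spontaneous spiking in primary rat cortical neurons on MEAs; fitted for loss of signal so actives lower synchrony relative to DMSO.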 An outline of the steps: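 Plates equilibrated 20 min at 37 C, baseline recorded 40 min, compound (0.03-40 uM) added, then 40 min more recorded. Cells: primary rat cortical neurons, DIV 13 or 15. Per-well synchrony index change analysed in negative direction against DMSO.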

The nature of experiment [16]: CCTE_Deisenroth_AIME_96WELL_CTox_Active: Cytotoxicity Assessment (CTOX) in CCTE's 96-well Estrogen Receptor Transactivation Assay with AIME metabolic competence (metabolism positive), Deisenroth Lab (AID 2284028; active = hit-call score of the fitted dose curve at least 0.9, where 1 is the maximum). An outline of the steps: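 Cytotoxicity in VM7Luc4E2 breast cells after 24 h exposure to medium from a 2 h metabolic pre-incubation with induced rat hepatic S9 in alginate microspheres; fluorescent live-cell protease readout, 10-point series 0.002–200 uM, n=4.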

The nature of experiment [17]: CCTE_Deisenroth_AIME_96WELL_CTox_Inactive: Cytotoxicity Assessment (CTOX) in CCTE's 96-well Estrogen Receptor Transactivation Assay without AIME metabolic competence (metabolism negative), Deisenroth Lab (AID 2284029; active = hit-call score of the fitted dose curve at least 0.9, where 1 is the maximum). Summed up:
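Metabolism-negative mode: alginate-water lids without rat S9, 2 h pre-incubation of 10-point series (0.002 - 200 uM). Conditioned medium on VM7Luc4E2 cells 24 h; loss of fluorescent live-cell protease signal marks cytotoxicity.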

Experiment [18] in a line: CCTE_Shafer_MEA_dev_firing_rate_mean: CCTE's Neural Network Formation Assay for Mean Firing Rate, Shafer Lab (AID 2284031).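 For AC50: curve fitted for loss of firing so AC50 reflects decreased mean firing rate.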 An outline of the steps: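 Steps: seed rat cortical cells (1.5 x 10^5/well) with laminin on PEI-coated MEA; dose day 0; record DIV 5/7/9/12, full media and compound exchange after DIV 5 and 9 recordings; compute well-mean firing rate AUC.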
Experiment [19] is described as follows: CCTE_Shafer_MEA_dev_per_burst_spike_percent: CCTE's Neural Network Formation Assay for Percent of Spikes in a Burst, Shafer Lab (AID 2284032).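 For AC50: fitted as a decrease in burst spike percentage below DMSO baseline.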 Summed up:
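Value is trapezoidal AUC over recordings on days 5, 7, 9 and 12 of the well-mean fraction of spikes falling in single-electrode bursts; rat cortical cultures exposed continuously from plating, treatment renewed DIV 5 and 9, fitted downward against DMSO.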

The target in experiment [20] is Estrogen receptor (Homo sapiens) (UniProt P03372). Nature of the experiment: CCTE_Deisenroth_AIME_384WELL_LUC_Active: CCTE's 384-well Estrogen Receptor Transactivation Assay with AIME metabolic competence (ERTA luciferase; metabolism positive), Deisenroth Lab (AID 2284030; active = hit-call score of the fitted dose curve at least 0.9, where 1 is the maximum). Summed up: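 VM7Luc4E2 breast cells were given, for 24 hours, medium pre-incubated for 2 hours with parent chemical (0.002-200 uM, 10 concentrations) and alginate-encapsulated phenobarbital/beta-naphthoflavone-induced rat hepatic S9. Luciferase gain of signal was fitted against 17beta-estradiol; n=4 or more.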
Chain of Estrogen receptor (Homo sapiens) (P03372 whole entry, looked up): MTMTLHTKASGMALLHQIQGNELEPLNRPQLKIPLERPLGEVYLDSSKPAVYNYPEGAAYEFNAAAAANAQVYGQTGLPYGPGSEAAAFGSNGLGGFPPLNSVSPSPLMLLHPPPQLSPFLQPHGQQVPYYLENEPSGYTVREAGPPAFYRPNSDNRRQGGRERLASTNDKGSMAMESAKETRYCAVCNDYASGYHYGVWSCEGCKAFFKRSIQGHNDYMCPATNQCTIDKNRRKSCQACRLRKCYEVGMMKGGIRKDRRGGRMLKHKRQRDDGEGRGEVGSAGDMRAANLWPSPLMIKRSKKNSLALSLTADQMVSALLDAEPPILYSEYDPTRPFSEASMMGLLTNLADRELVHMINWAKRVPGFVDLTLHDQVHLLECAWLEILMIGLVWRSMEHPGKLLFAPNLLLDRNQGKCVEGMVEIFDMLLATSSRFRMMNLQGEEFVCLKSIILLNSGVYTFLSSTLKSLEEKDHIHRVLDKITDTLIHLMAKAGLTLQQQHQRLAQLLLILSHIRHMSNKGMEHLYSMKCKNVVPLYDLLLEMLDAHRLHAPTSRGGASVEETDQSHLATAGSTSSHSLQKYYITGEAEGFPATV

Take `N#Cc1cc(Br)c(O)c(Br)c1`: the result in experiment [1] and in [2] was inactive.

On to `COc1ccc(C(c2ccc(OC)cc2)C(Cl)(Cl)Cl)cc1`, for which the outcome in experiment [1], in experiment [2], in experiment [3], in [4], in [6] and in experiment [7] was inactive. The result in experiment [8], in experiment [12], in experiment [14] and in experiment [18] was inactive. Also, the AC50 (usually the midpoint of the concentration-response curve, whichever way the signal moves) was 19.9 µM (active) in experiment [5]; 6.83 µM (active) in experiment [9]; 19.9 µM (active) in [10]; 1.1 µM (active) in [11]; 3.77 µM (active) in [13]; 27.4 µM (active) in experiment [15]. The values for the half-maximal activity concentration (AC50) in experiment [16], in [17] and in experiment [19] were 102 µM (active), 72.4 µM (active) and 4.51 µM (active), respectively.

Regarding `CCOP(=S)(OCC)SCn1c(=O)oc2cc(Cl)ccc21`, the result in [1], in experiment [2], in experiment [3], in experiment [4], in [6] and in experiment [7] was inactive. The molecule was classed as inactive in experiment [8], in experiment [12] and in experiment [14]. Moreover, the AC50 in experiment [5] is 32.3 µM (active); in experiment [9] it was 20 µM (active); in [10], 29 µM (active); in [15], 29.3 µM (active).

Regarding `CO/C=C(/C(=O)OC)c1ccccc1Oc1cc(Oc2ccccc2C#N)ncn1`, the result in experiment [1], in experiment [2], in experiment [3], in [4], in experiment [6] and in [7] was inactive. Further, the call in experiment [8], in [12] and in experiment [14] was inactive. Moreover, the half-maximal activity concentration (AC50) in [5] is 10.2 µM (active); in experiment [9], 7.21 µM (active); in experiment [10] it was 11.1 µM (active); in experiment [15], 10.7 µM (active); in experiment [18], 925 nM (active) and 1.71 µM (active); in experiment [19] it was 1.64 µM (active) and 1.26 µM (active).

As for `CC(C)Oc1cc(-n2nc(C(C)(C)C)oc2=O)c(Cl)cc1Cl`, the outcome in experiment [1], in [2], in experiment [3], in experiment [4], in experiment [5] and in experiment [6] was inactive. In addition, the molecule was classed as inactive in experiment [7], in experiment [8], in experiment [9], in [10], in experiment [12] and in [14]. Further, the call in [15] was inactive.

With `CS/C(C)=N/OC(=O)N(C)SN(C)C(=O)O/N=C(\C)SC`, the result in experiment [1], in experiment [2], in experiment [3], in [4], in experiment [6] and in [10] was inactive. In addition, the call in [12] and in [14] was inactive. Further, the half-maximal activity concentration (AC50) in [5] is 25.5 µM (active); in experiment [7] it was 20 µM (active); in experiment [8], 25.3 µM (active); in experiment [9] it was 20 µM (active); in experiment [15], 27.8 µM (active).

Turning to `O=C(Nc1ccccc1)Nc1ccnc(Cl)c1`, the result in experiment [1] and in experiment [2] was inactive.

On to `COC(=O)C=C(C)OP(=O)(OC)OC`, for which the outcome in [1] and in experiment [2] was inactive.

Take `CNC(=S)S`: the outcome in experiment [1] and in [2] was inactive.

With `Cc1cc(Cl)ccc1OCC(=O)O`, the result in experiment [1] was inactive.

Regarding `CCc1nn(C)c(C(=O)NCc2ccc(C(C)(C)C)cc2)c1Cl`, in experiment [1], the result was inactive.

Consider `CC(C)C1(C)N=C(c2nc3ccccc3cc2C(=O)O)NC1=O` (stereo not drawn), for which the outcome in experiment [1] was inactive.

As for `COc1nc(NC(C)C)nc(NC(C)C)n1`, in experiment [1], the outcome was inactive.

Consider `C#CCOS(=O)OC1CCCCC1Oc1ccc(C(C)(C)C)cc1` (stereo not drawn), for which the result in experiment [1], in [2], in experiment [3], in experiment [7], in experiment [8] and in [9] was inactive. Also, the outcome in experiment [10] and in [12] was inactive. For the same molecule, the half-maximal activity concentration (AC50) in experiment [4] is 33.6 µM (active); in [5], 32 µM (active); in experiment [6], 34.6 µM (active); in experiment [14], 20 µM (active); in experiment [15], 32.5 µM (active).

For the molecule `COP(N)(=O)SC` (stereo not drawn), the result in experiment [1], in experiment [3], in experiment [4], in experiment [5], in experiment [6] and in [7] was inactive. The call in experiment [8], in experiment [9], in experiment [10], in experiment [12], in experiment [14] and in experiment [15] was inactive. Moreover, the result in experiment [20], in experiment [18] and in experiment [19] was inactive.
